Structures are written as SMILES. Unmarked numbers belong to inactive results. Calls come from the whole dose curve.
% is set by controls: 0 for no effect and ±100 for the full control effect.

The first assay can be described thus: qHTS assay to identify small molecule agonists of the estrogen related receptor (ERR) signaling pathway from Tox21 library (AID 1224849). Note: nearly all actives have a fitted effect of over 15% in size. As to conditions: ERR reporter cell line, ONE-Glo luciferase, 18 h; at 42.5 µM (top of the series). The source says:
National Center for Advancing Translational Sciences [NCATS]
NIH Chemical Genomics Center [NCGC]
U.S. Environmental Protection Agency [EPA]
National Institutes of Environmental Health Sciences [NIEHS]
National Toxicology Program [NTP]
Estrogen related receptors (ERRs), the first orphan nuclear receptors discovered, play an important role in the control of cellular energy metabolism. ERRs are required for high-energy production in response to the environmental challenges. ERR-alpha was also identified as an adverse marker for breast cancer progression; ERR-alpha-positive tumors have a poor prognosis. To screen and to identify environmental compounds that perturb the ERR signaling pathways could provide valuable information for potential therapeutic or preventive measures in the treatment of metabolic disease. For identifying ERR agonists, ERR cell line (provided by NTP) has been used to screen Tox21 10K library.
The ERR cells were dispensed at 2,000 cells/5 ul/well in 1536-well white plates using a Multidrop dispenser. After the assay plates were incubated at a 37 C/5% CO2 incubator for 6 hours, 23 nL of compounds dissolved in DMSO, positive and negative controls or DMSO only was transferred to the assay plate by a pin tool. The plates were incubated at 37 C for 18 hours. 4 ul/well of One-Glo reagent was added into the assay plates using a Flying Reagent Dispenser. After 30-minute incubation at room temperature, the luminescence intensity in the plates was measured using a ViewLux plate reader.
Background: In qHTS, concentration-response curves come from the screen itself.
In the case of `COC(=O)C1=C(C)NC(C)=C(C(=O)OC)C1c1ccccc1[N+](=O)[O-]`, the activity change, positive = activation was -8.97%.

Still in this assay, the particulars now being: ERR reporter cell line, ONE-Glo luciferase, 18 h; at 92.4 µM (top of the series).
For `COC(=O)C1=C(C)NC(C)=C(C(=O)OC)C1c1ccccc1[N+](=O)[O-]`, the activity change, positive = activation was -13.3%.

Still in this assay, the particulars now being: ERR reporter cell line, ONE-Glo luciferase, 18 h; at 92.4 µM (top of the series) unless noted.
As to `CN1C(=O)N(C)C(O)C1O` (stereo not given), the activity change, positive = activation is 0.239%.

For `O=c1[nH]c(=O)n([C@H]2C[C@H](O)[C@@H](CO)O2)cc1I`, the activity change, positive = activation was 11% [at 42.5 µM].

For `CC(=O)OCC(=O)[C@@]1(O)CCC2C3CCC4=CC(=O)CC[C@]4(C)C3[C@@H](O)C[C@@]21C` (stereo not given in full), the activity change, positive = activation was -12.1% [at 42.5 µM].

Take `CCn1nc(C(=O)O)c(=O)c2cc3c(cc21)OCO3`: the activity change, positive = activation is 7.18% [at 42.5 µM].

For `CN(C)CCCSc1ccccc1NC(=O)/C=C/c1ccccc1`, the activity change, positive = activation was 9.36% [at 42.5 µM].

`CCCCCCCCS(=O)(=O)Cl`: the activity change, positive = activation is 7.34%.

For the compound `CCC=O`, the activity change, positive = activation is 0.85%.

In the case of `Cc1c(O)cccc1O`, the activity change, positive = activation is 2.02%.

Regarding `CCCCNC(=O)NCCCC`, the activity change, positive = activation was 12.5%.

On to `CC(C)CNCC(C)C`, for which the activity change, positive = activation was 1.17%.

As to `C=C(C)C(=O)OCCCCCCCC(C)C`, the activity change, positive = activation is 2.01%.

For `CCOC(=O)[C@H](CCc1ccccc1)N[C@@H](C)C(=O)N1[C@H](C(=O)O)C[C@@H]2CCC[C@@H]21`, the activity change, positive = activation is 3.92% [at 42.5 µM].

Turning to `Cc1cccn2c(=O)c(-c3nnn[nH]3)cnc12`, the activity change, positive = activation is 4.72% [at 19 µM].

In the case of `CN(C(=O)c1c(O)c2ccccc2n(C)c1=O)c1ccccc1`, the activity change, positive = activation was 0.397% [at 42.5 µM].

On to `CCOC(=O)C(=O)OCC`, for which the activity change, positive = activation is 4.42%.

As to `NC(CSCC(=O)O)C(=O)O` (stereo not given), the activity change, positive = activation is 5.41% [at 42.5 µM].

For the compound `Cc1cc2c(cc1S(N)(=O)=O)S(=O)(=O)CCC2`, the activity change, positive = activation is 2.29% [at 42.5 µM].

Consider `CC1(C)CO[C@@H](CC(=O)O)CN1`, for which the activity change, positive = activation is 0.501% [at 42.5 µM].

For the compound `NS(=O)(=O)c1cc(C(=O)NN2C[C@H]3[C@H]4CCC(C4)[C@H]3C2)ccc1Cl`, the activity change, positive = activation is -1.11% [at 42.5 µM].

On to `CCO/C([O-])=N/c1c[n+](N2CCOCC2)no1`, for which the activity change, positive = activation was 0.723% [at 42.5 µM].

For `O=C1OC(=O)C2CCCCC12` (stereo not given), the activity change, positive = activation is -1.02%.

For `CN1N=C(C(N)=O)CCC1=O`, the activity change, positive = activation was 0.737% [at 42.5 µM].

For the compound `O=C(O)CCCc1ccccc1`, the activity change, positive = activation was 7.78% [at 42.5 µM].

Regarding `Nc1ccccc1S(=O)(=O)O`, the activity change, positive = activation was 3.7%.

As for `CCCCCCCCCCCCN(CCCCCCCCCCCC)CCCCCCCCCCCC`, the activity change, positive = activation is 5.6%.

As to `CC(=O)CC(C)C`, the activity change, positive = activation was 1.24%.

In the case of `CCCC(=O)O[C@]1(C(=O)CO)CC[C@H]2[C@@H]3CCC4=CC(=O)CC[C@]4(C)[C@H]3[C@@H](O)C[C@@]21C`, the activity change, positive = activation was -12.3% [at 42.5 µM].

As for `NS(=O)(=O)c1ccc(C(=O)O)cc1`, the activity change, positive = activation is 9.6% [at 42.5 µM].

Take `CCc1nccnc1CC`: the activity change, positive = activation was 2.61% [at 19 µM].

In the case of `CO[C@]12C[C@@H](COC(=O)c3cncc(Br)c3)CN(C)[C@@H]1Cc1cn(C)c3cccc2c13`, the activity change, positive = activation is 6.2% [at 42.5 µM].

`CC(C)c1cc2c(cc1S(=O)(=O)O)[C@@]1(C)CCC[C@@](C)(C(=O)O)[C@@H]1CC2`: the activity change, positive = activation was 5.5% [at 42.5 µM].

For `C[C@@H]1CCN(C(=O)[C@H](CCCN=C(N)N)NS(=O)(=O)c2cccc3c2NC[C@H](C)C3)[C@@H](C(=O)O)C1`, the activity change, positive = activation is 6.26% [at 42.5 µM].

As for `CCCN1CCCC[C@H]1C(=O)Nc1c(C)cccc1C`, the activity change, positive = activation is 6.18% [at 42.5 µM].

Take `CCCCC(CC)COC(=O)c1ccccc1O` (stereo not given): the activity change, positive = activation is 5.6% [at 42.5 µM].

For `CCOC(=O)CCC(C)=O`, the activity change, positive = activation is 4.77%.

Regarding `CC/C=C\CC/C=C/CO`, the activity change, positive = activation was 5.28%.

As for `CCOc1ccc(C(=O)OCCN(CC)CC)cc1`, the activity change, positive = activation was 1.57% [at 42.5 µM].

Regarding `O=C(CCCN1CCN(c2ccccn2)CC1)c1ccc(F)cc1`, the activity change, positive = activation is -14.3% [at 42.5 µM].

The values are drawn from PubChem BioAssay (Tox21).
